Test [1] addresses Cytochrome P450 3A4 (Homo sapiens) (UniProt P08684). Kind of test: qHTS Assay for Inhibitors and Substrates of Cytochrome P450 3A4 (AID 884). Also: nearly all actives have a fitted effect of over 50% in size. Also: potency is read from the fitted curve at half-maximal effect. The essentials:
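Luminescent readout of luciferin produced by CYP3A4 (20 nM) dealkylation of Luciferin-PPXE, 25 uM (its KM). NADPH-driven reaction ran 60 min at RT after 10 min compound preincubation; data scaled to 57 uM ketoconazole as 100% inhibition.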
Background: In qHTS, concentration-response curves come from the screen itself.

Test [2] can be described thus: Confirmation and Secondary Assay for Modulators of Hemoglobin Beta Chain Splicing at IVS2 654 locus (AID 910).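 Also: HeLa cells stably carrying EGFP split by mutant beta-globin IVS2-654 intron.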 A digest of the protocol:
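HeLa cells stably expressing EGFP interrupted by β-globin IVS2-654 intron, seeded overnight in Opti-MEM/2% FCS, then treated 2 days at 37 °C. Restored splicing read as total peak GFP intensity per well by laser scanning cytometry (488 nm excitation, 500–520 nm emission); 500 nM antisense PNA as control.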

Test [3] in a line: Confirmation and Secondary Assay for Modulators of Hemoglobin Beta Chain Splicing at IVS2 705 locus (AID 930).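 Also: HeLa cells stably expressing the EGFP-705 splicing reporter; GFP fluorescence per well restored by corrected splicing of the IVS2-705 intron in EGFP.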 A digest of the protocol:
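HeLa cells stably carrying EGFP interrupted by mutant beta-globin intron 2 (IVS2-705) treated 2 days at 37C with compound; 500 nM antisense PNA as control. Correct splicing read as total peak GFP intensity per well by laser-scanning cytometry.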

Test [4] addresses Cytochrome P450 2C19 (Homo sapiens) (UniProt P33261). In words: qHTS Assay for Inhibitors and Substrates of Cytochrome P450 2C19 (AID 899). Also: nearly all actives have a fitted effect of over 60% in size. The essentials:
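Signal comes from luciferase acting on luciferin released by CYP2C19-mediated hydroxylation of Luciferin-H EGE, 10uM (KM). Assay mix: 5nM enzyme, 50mM KPO4; 60 min at 37C with NADPH regeneration. Data normalized against 57uM ketoconazole.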

Test [5] deals with CP260. In words: qHTS profiling for inhibitors of Plasmodium falciparum proliferation (AID 504749). Also: nearly all actives have a fitted effect of over 60% in size. Also: potency is read from the fitted curve at half-maximal effect. As to conditions: P. falciparum in erythrocytes, SYBR Green DNA, 72 h; series mostly up to 28.7 µM. A digest of the protocol:
(§1)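 SYBR Green fluorescence (ex 485 nm, em 535 nm) reports parasite DNA after 72 h compound exposure of infected red cells at 0.3% parasitemia, 2.5% hematocrit; signal normalized to 0.29 uM artemisinin and vehicle wells.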

Test [6] has as its system CP268. The description is as above. As to conditions: P. falciparum in erythrocytes, SYBR Green DNA, 72 h; series mostly up to 28.7 µM. The essentials:
as §1

Test [7] concerns DIV14. The test is described as above. To be noted: P. falciparum in erythrocytes, SYBR Green DNA, 72 h; series mostly up to 28.7 µM. The essentials: as §1
In test [8] the test system is JCK. The description is as above. As to conditions: P. falciparum in erythrocytes, SYBR Green DNA, 72 h; series mostly up to 28.7 µM. A digest of the protocol:
as §1

The subject of test [9] is PAD. Described as above. As to conditions: P. falciparum in erythrocytes, SYBR Green DNA, 72 h; series mostly up to 28.7 µM. A digest of the protocol: as §1
Test [10] concerns PC15. The description is as above. To be noted: P. falciparum in erythrocytes, SYBR Green DNA, 72 h; series mostly up to 28.7 µM. The essentials: as §1
For test [11], the system named is PC26. The test is described as above. To be noted: P. falciparum in erythrocytes, SYBR Green DNA, 72 h; series mostly up to 28.7 µM. The essentials: as §1
Test [12] has as its system SC27B. The test is described as above. To be noted: P. falciparum in erythrocytes, SYBR Green DNA, 72 h; series mostly up to 28.7 µM. A digest of the protocol: as §1
Test [13] relates to TAB113. Described as above. As to conditions: P. falciparum in erythrocytes, SYBR Green DNA, 72 h; series mostly up to 28.7 µM. The essentials: as §1
Test [14] concerns the target Cytochrome P450 3A4 (Homo sapiens) (UniProt P08684). In words: qHTS Assay for Activators of Cytochrome P450 3A4 (AID 885). Also: nearly all actives have a fitted effect of over 65% in size. Also: potency is read from the fitted curve at half-maximal effect. The essentials: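 Activators are scored by enhanced luminescence from CYP3A4 conversion of luciferin-PPXE (25uM, equal to KM) to luciferin, after 60 min at RT with an NADPH-regenerating system.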
Test [15] has as its system 7G8. In words: qHTS profiling for inhibitors of Plasmodium falciparum proliferation (AID 504749). Also: nearly all actives have a fitted effect of over 60% in size. Also: potency is read from the fitted curve at half-maximal effect. To be noted: P. falciparum in erythrocytes, SYBR Green DNA, 72 h; series mostly up to 12.8 µM. A digest of the protocol: as §1
Test [16] relates to CP265. The description is as above. As to conditions: P. falciparum in erythrocytes, SYBR Green DNA, 72 h; series mostly up to 12.8 µM. The essentials:
as §1

Test [17] relates to CP335. The test is described as above. As to conditions: P. falciparum in erythrocytes, SYBR Green DNA, 72 h; series mostly up to 12.8 µM. A digest of the protocol: as §1
For test [18], the system named is ICS. The description is as above. To be noted: P. falciparum in erythrocytes, SYBR Green DNA, 72 h; series mostly up to 28.7 µM. The essentials:
as §1

For test [19], the system named is W2. The description is as above. To be noted: P. falciparum in erythrocytes, SYBR Green DNA, 72 h; series mostly up to 12.8 µM. A digest of the protocol:
as §1

Unmarked numbers belong to inactive results. Inconclusive results are not listed. Calls of active or inactive are those of the source. Calls follow the shape of the dose curve; as a rule, active = well fitted curve in the direction sought with a large enough effect; inconclusive = small, poorly fitted or top-dose-only effect, or another doubt; inactive = no such curve, though single readings can be large; an effect the other way counts as inactive or inconclusive.

Experimental findings from PubChem BioAssay (NCATS) are described below.

Chain of Cytochrome P450 3A4 (Homo sapiens) (P08684 whole entry, looked up): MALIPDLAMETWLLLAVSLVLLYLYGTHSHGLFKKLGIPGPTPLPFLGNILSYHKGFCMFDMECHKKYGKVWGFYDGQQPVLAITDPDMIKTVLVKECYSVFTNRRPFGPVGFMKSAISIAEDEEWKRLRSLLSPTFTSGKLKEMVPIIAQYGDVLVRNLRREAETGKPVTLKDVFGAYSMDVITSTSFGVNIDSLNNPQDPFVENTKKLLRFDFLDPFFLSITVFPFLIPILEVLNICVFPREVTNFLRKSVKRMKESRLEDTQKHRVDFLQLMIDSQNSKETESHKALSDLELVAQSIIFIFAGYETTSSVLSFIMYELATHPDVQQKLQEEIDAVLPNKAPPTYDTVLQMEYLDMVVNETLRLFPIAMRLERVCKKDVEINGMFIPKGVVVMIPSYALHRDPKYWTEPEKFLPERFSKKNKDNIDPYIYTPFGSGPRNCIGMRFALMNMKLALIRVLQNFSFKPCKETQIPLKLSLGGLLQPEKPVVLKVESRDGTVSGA
Chain of Cytochrome P450 2C19 (Homo sapiens) (P33261 whole entry, looked up): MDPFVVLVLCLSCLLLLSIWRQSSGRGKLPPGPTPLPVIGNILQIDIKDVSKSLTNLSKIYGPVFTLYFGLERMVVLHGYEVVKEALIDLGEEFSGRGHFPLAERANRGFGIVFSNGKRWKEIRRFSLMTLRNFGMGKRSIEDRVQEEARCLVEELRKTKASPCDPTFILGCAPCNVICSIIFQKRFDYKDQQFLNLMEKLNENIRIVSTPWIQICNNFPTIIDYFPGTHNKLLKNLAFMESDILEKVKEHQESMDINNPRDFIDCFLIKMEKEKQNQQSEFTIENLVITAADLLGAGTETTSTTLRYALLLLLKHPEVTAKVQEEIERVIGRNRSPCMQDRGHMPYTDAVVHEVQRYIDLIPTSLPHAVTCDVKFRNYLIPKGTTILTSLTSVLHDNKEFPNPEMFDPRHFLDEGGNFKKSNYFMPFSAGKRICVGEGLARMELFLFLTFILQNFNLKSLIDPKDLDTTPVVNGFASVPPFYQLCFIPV

Turning to `c1ccc2c(c1)[nH]c1cnccc12`, the Potency entry in test [1], in test [2] and in test [3] was “inactive” in each case.

In the case of `O=C1C=C2C=C[C@H]3C[C@@]2(O1)[C@H]1CCCCN31`, the Potency result in [4] was “inactive”.

On to `C[C@H](NC(C)(C)C)C(=O)c1cccc(Cl)c1`, for which the Potency entry in test [5], in test [6], in test [7], in [8], in test [9] and in test [10] was “inactive” each time. In addition, the Potency result in test [11], in test [12] and in [13] was “inactive” throughout.

Take `O=C1C(Cl)=C(Cl)C(=O)C(Cl)=C1Cl`: the Potency result in test [14], in test [2] and in test [3] was “inactive” in each case.

For `C[C@@]12CC[C@H](O)C[C@@H]1CC[C@H]1[C@H]2CC[C@@]2(C)[C@@H](C3=CC(=O)OC3)CC[C@]12O`, in [1], the Potency is 3.16 µM (active).

Consider `COc1cc2c(c(OC)c1OC)-c1ccc(O)c(=O)cc1[C@@H](NC(C)=O)CC2`, for which the Potency entry in test [1] and in test [4] was “inactive” each time.

With `COc1ccc(C[C@H]2c3cc(OC)c(OC)cc3CCN2C)cc1OC`, in test [4], the Potency entry is “inactive”.

On to `COc1cc(N)c(Cl)cc1C(=O)N[C@@H]1CN2CCC1CC2`, for which the Potency entry in [15], in test [5], in [16], in [6], in test [17] and in [7] was “inactive” each time. Besides, the Potency entry in test [18], in test [8], in [9], in test [10], in [11] and in test [12] was “inactive” each time. Besides, the Potency result in test [13] was “inactive”.

In the case of `CC(=O)O[C@H]1CC[C@@]2(C)C(=CC[C@@H]3[C@H]2CC[C@]2(C)C(=O)CC[C@H]32)C1`, the Potency in test [14] is 12.6 µM (active). Also, the Potency result in test [15], in test [5], in [16], in test [6], in [17] and in test [7] was “inactive” in each case. Besides, the Potency entry in test [18], in test [8], in test [9], in test [10], in [11] and in test [12] was “inactive” throughout. Also, the Potency result in test [13] and in test [19] was “inactive” throughout.

For `CNC(=O)Oc1ccccc1OC(C)C`, the Potency result in [1], in test [2] and in test [3] was “inactive” in each case.

Consider `C=C[C@H]1CN2CCC1C[C@@H]2C(O)c1ccnc2ccccc12` (some centres undefined), for which the Potency entry in test [1] is “inactive”.

Regarding `CC(C)(C)C(=O)C(Oc1ccc(Cl)cc1)n1cncn1` (centres undefined), the Potency result in test [14], in test [2] and in [3] was “inactive” throughout.

With `CC(C)Nc1nc(Cl)nc(NC(C)C)n1`, the Potency result in test [1], in [2] and in test [3] was “inactive” in each case.

With `CCS(=O)CCSP(=O)(OC)OC` (centres undefined), the Potency entry in [1], in test [2] and in test [3] was “inactive” each time.

`CC(C)(C)[C@]1(O)C[C@@H]2OC(=O)C[C@@]23C(=O)O[C@@H]2OC(=O)[C@H](O)[C@]213`: in test [1], the Potency result was “inactive”.

For `CCC(=O)Nc1ccc(Cl)c(Cl)c1`, the Potency in test [1] is 15.8 µM (active). Also, the Potency result in test [14], in test [2] and in test [3] was “inactive” each time.

Regarding `CCC(C)C1O[C@]2(C=CC1C)CC1CC(C/C=C(\C)[C@H](OC3CC(OC)C(O[C@H]4CC(OC)[C@@H](O)C(C)O4)C(C)O3)[C@@H](C)/C=C/C=C3\COC4C(O)C(C)=C[C@H](C(=O)O1)[C@@]34O)O2` (some centres undefined), the Potency entry in test [1], in [2] and in [3] was “inactive” each time. Besides, the Potency is 10 µM (active) in [15]; 8.91 µM (active) in test [16]; 6.75 µM (active) in [17]; 12 µM (active) in test [7]; 7.08 µM (active) in test [18]; 7.57 µM (active) in test [11]. For the same compound, the Potency was 11.2 µM (active) in test [12] and 4.78 µM (active) in [19].

Take `CC1CC[C@@]2(NC1)O[C@@H]1C[C@H]3C4CC=C5C[C@@H](O)CC[C@]5(C)C4CC[C@]3(C)[C@H]1[C@@H]2C` (some centres undefined): in test [1], the Potency entry is “inactive”.

As to `O=C1C=C2C=CC3C[C@@]2(O1)C1CCCCN31` (some centres undefined), the Potency entry in test [14], in [2], in [3] and in test [7] was “inactive” in each case. Besides, the Potency was 8.91 µM (active) in test [15]; 6.31 µM (active) in [5]; 7.94 µM (active) in test [18]; 12.6 µM (active) in test [9]; 14.1 µM (active) in test [13]; 7.57 µM (active) in [19].

Take `C[C@]1(C(=O)O)CCC[C@]2(C)c3cc(O)ccc3CC[C@@H]12`: in [1], the Potency entry was “inactive”.

On to `C=CC1CN2CCC1CC2C(OC(=O)OCC)c1ccnc2ccc(OC)cc12` (centres undefined), for which the Potency in test [1] is 7.94 µM (active); in [15], 2.51 µM (active); in test [5], 10 µM (active); in test [16] it was 5.01 µM (active); in [17], 9.53 µM (active); in test [7] it was 6.01 µM (active). The Potency is 3.98 µM (active) in [18]; 6.31 µM (active) in test [9]; 3.98 µM (active) in test [10]; 6.01 µM (active) in [11]; 8.91 µM (active) in test [13]; 2.13 µM (active) in [19]. The Potency entry in [14], in test [2] and in test [3] was “inactive” each time.
